Active and inactive are the calls of the source.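 How the source made its calls: active means glucocerebrosidase seen by eye moving to lysosomes in immunostained patient skin cells after 5 µM compound; inconclusive means microscope result judged unclear; inactive means no movement seen.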
The molecules below were run against Lysosomal acid glucosylceramidase (Homo sapiens) (UniProt P04062) (assay: qHTS for Activators of Human Glucocerebrosidase as a Potential Chaperone Treatment of Gaucher Disease: Fibroblast Translocation). Settings: Gaucher patient fibroblasts, GCase lysosomal translocation, immunofluorescence.
Lysosomal acid glucosylceramidase (Homo sapiens), sequence (P04062 whole entry N409S): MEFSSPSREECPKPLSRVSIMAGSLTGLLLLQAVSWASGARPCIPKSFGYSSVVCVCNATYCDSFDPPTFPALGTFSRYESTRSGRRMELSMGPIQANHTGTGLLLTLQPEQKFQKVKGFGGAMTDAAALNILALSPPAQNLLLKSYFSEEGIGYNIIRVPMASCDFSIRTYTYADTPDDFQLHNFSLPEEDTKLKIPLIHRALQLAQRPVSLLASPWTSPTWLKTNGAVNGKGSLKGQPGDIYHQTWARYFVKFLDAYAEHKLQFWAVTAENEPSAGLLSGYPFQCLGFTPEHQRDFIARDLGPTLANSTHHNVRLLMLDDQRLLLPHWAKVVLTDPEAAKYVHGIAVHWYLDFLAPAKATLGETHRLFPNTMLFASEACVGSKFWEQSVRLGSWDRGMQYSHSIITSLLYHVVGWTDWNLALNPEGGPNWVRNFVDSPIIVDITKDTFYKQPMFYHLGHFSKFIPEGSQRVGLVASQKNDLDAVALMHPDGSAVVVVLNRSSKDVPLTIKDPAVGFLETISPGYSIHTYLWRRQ
Source text: Glucocerebrosidase (GCase) catalyzes the hydrolysis of beta-glucocerebroside to glucose and ceramide in lysosomes. Mutations in the glucocerebrosidase gene result in Gaucher disease, an autosomal recessive lysosomal storage disorder. Many of the mutations encountered in patients with Gaucher disease are missense alterations that may cause misfolding, decreased stability and/or mistrafficking of this lysosomal protein. […] However, the enhancement of enzyme activity by the chaperone action of an enzyme inhibitor must be balanced against the direct inhibition of the enzyme. An enzyme activator could also function as a chaperone by binding to the enzyme and helping to correct its misfolding and mistrafficking. Activators for GCase have not yet been identified, and they may have better therapeutic potential than inhibitors. Therefore the discovery and development of chemical activators may provide a new strategy for the chaperone therapy. The probe that has been identified was tested in a chaperone translocation experiment in human fibroblasts. This assay attempts to quantitate translocated glucocerebrosidase protein in patient-derived fibroblasts following extended compound incubation. The fibroblasts tested in this experiment were homozygous either for N370S glucocerebrosidase or wildtype GCase. NIH Chemical Genomics Center [NCGC] […]
For `C#Cc1ccc(NC(=O)c2cnn3c(C)cc(C)nc23)cc1`, the outcome was “active; yes”.
`CN(C(=O)CNC(=O)c1ccccc1OCC(=O)Nc1ccc(Br)cc1)c1ccccc1` was tested, and the outcome was “active; yes”.
